Hits are enriched below; roughly 1.1% of the tested compounds scored in any of these assays.
NCOA3 inh = SRC3 coactivator transcriptional activity inhibitors, primary screen, cell-based, luminescence; HEK293 GAL4-SRC3 luciferase reporter; inhibition, % at 3.6 µM; 360,000 compounds, 0.17% hits; AID 588352, 2011;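 active = inhibition above a per-campaign cutoff, the mean of all compounds plus 3 SD, cut at about 60% in these data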;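 also: 0% = DMSO-treated cells and 100% = gossypol-treated cells at 36 µM; higher means less SRC3-driven luciferase light from the GAL4 reporter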
SRC2 inh = inhibition of GAL4-SRC2 driven luciferase reporter, primary screen, SRC2 inhibitor project, cell-based, luminescence; 370,000 compounds, 0.17% hits; inhibition, % at 9 µM; Nuclear receptor coactivator 2 (Homo sapiens), Q15596; HEK293 GAL4-SRC2 luciferase reporter;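 active = inhibition above the mean inhibition of all tested compounds plus 3 SD, set per campaign, cut at about 52% in these data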;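 also: 0% = DMSO treated cells and 100% = cells given Gossypol at 36 µM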
COUP-TFII inh = NR2F2 transcriptional activity inhibitors, primary screen, cell-based, luciferase reporter, HEK293T, luminescence; HEK293T NGFI-A luciferase reporter; inhibition, % at 8.6 µM; 370,000 compounds, 0.7% hits; AID 686940, 2013;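 active = inhibition above a per-plate cutoff, mean inhibition of test wells between control levels plus 3 SD, cut at about 38% in these data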;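 also: cells cotransfected with COUP-TFII expression vector driving the NGFI-A reporter; 0% = median of COUP-TF2 test wells and 100% = reporter-only cells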
GalR3 antagonist = GalR3 antagonists in HEK293 cells, primary screen, cell-based, fluorescence readout | Galanin receptor type 3 (Homo sapiens), O60755 | HEK293 GalR3-CNG cAMP membrane potential fluorescence; galR3 body fused to GalR1 C-terminus | inhibition, % at 3 µM | 360,000 compounds, 0.44% hits | AID 651719, 2012;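 active = inhibition above the screen-wide average plus 3 SD, cut at about 13% in these data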;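 also: forskolin and galanin both at EC90 stimulate the cells; cAMP rise reported by CNG channel membrane potential dye signal; 0% = forskolin plus galanin with DMSO and 100% = forskolin alone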
LRH-1 inv ag = LRH-1 (NR5A2) inverse agonists, primary screen, cell-based, luminescence, HEK293T, StAR-luciferase reporter; LRH-1 transfected, 24 h; Nuclear receptor subfamily 5 group A member 2 (Homo sapiens), O00482; AID 602396, 2012; 360,000 compounds, 0.13% hits; inhibition, % at 3.6 µM;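 active = inhibition above the mean inhibition of all tested compounds plus 3 SD, cut at about 73% in these data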;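 also: 0% = DMSO wells and 100% = reporter-only cells lacking LRH-1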
NCOA1 inh = SRC1 coactivator transcriptional activity inhibitors, primary screen, cell-based, luminescence. inhibition, % at 3.6 µM. HEK293 GAL4-SRC1 luciferase reporter. 360,000 compounds, 0.12% hits;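 active = inhibition above the campaign mean plus 3 SD, with each screening campaign given its own cutoff, cut at about 60% in these data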;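 also: 0% = DMSO treated cells and 100% = gossypol at 36 µM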
Target sequence (Q15788 whole entry, looked up, the tested form may be a part): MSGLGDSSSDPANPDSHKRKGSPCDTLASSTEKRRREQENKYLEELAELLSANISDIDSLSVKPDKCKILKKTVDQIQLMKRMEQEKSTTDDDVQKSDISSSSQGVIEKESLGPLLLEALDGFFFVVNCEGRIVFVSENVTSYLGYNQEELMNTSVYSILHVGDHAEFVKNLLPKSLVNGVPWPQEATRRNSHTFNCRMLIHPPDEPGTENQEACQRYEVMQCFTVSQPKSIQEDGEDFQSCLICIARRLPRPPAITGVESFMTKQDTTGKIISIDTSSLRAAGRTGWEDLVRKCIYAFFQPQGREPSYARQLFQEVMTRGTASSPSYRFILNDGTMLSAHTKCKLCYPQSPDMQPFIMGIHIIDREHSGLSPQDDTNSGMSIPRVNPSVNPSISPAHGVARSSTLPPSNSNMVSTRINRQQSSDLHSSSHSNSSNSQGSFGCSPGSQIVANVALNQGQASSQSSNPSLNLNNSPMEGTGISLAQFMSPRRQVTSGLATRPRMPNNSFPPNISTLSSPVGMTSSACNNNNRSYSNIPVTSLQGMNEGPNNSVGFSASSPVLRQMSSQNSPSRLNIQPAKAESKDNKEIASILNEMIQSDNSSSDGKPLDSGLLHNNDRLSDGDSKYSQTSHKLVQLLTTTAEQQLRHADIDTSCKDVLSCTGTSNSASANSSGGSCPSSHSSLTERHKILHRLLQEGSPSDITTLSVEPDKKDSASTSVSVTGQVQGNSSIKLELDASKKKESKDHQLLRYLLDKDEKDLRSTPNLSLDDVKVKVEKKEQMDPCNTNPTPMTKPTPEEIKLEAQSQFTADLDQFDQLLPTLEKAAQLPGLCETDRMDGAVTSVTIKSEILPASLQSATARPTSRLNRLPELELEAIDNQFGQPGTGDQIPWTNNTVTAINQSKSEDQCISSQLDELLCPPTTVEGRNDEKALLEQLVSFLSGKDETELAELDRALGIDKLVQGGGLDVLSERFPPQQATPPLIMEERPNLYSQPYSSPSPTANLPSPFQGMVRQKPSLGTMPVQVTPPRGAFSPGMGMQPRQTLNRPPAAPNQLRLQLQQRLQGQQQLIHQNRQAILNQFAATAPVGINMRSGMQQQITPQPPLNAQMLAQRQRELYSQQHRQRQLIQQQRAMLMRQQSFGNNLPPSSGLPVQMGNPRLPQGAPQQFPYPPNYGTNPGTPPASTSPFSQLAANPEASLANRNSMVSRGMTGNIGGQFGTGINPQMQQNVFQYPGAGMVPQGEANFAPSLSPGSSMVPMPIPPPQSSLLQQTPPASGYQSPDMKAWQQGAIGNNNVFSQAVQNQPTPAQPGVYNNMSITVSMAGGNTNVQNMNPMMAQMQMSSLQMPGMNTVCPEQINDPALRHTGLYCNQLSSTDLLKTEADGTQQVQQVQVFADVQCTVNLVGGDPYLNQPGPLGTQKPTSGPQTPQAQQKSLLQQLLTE
GalR3 conf = GalR3 antagonist hit confirmation, cell-based, fluorescence, triplicate. shares compounds with GalR3 antagonist. HEK293 GalR3 CNG cAMP biosensor, membrane potential fluorescence; galR3 fused to GalR1 carboxy tail; challenged with forskolin and galanin at EC90. inhibition, % at 3 µM. 1,600 compounds, 59% hits;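 active = inhibition above the primary screen's cutoff, the mean inhibition of all screened compounds plus 3 SD, cut at about 13% in these data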;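 also: 0% = forskolin plus galanin and 100% = forskolin alone with DMSO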
HEK-CNG parental = nonspecific cAMP agonists in parental HEK-CNG cells, counter-screen for GalR3 antagonist project, cell-based, fluorescence, high throughput; shares compounds with GalR3 antagonist; HEK293-CNG parental cells, cAMP membrane potential fluorescence; normalised: DMSO wells 0%, forskolin wells 100%; activation, % at 3 µM; 1,600 compounds, 10% hits; in the data active = activation above about 1.3%
VP16 Luc counter = Gal4-VP16 luciferase reporter inhibitors, counter-screen for COUP-TFII antagonist project, cell-based, luminescence, HEK293; inhibition, % at 8.5 µM; AID 687007, 2013; shares compounds with COUP-TFII inh; 2,500 compounds, 25% hits; in the data active = inhibition above about 13%
NR2F2 inh conf = NR2F2 transcriptional activity inhibitors, confirmation, cell-based, luciferase reporter, HEK293, triplicate. inhibition, % at 8.5 µM. HEK293 NGFI-A luciferase reporter, luminescence. shares compounds with COUP-TFII inh. 2,500 compounds, 45% hits;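 active = mean inhibition over three repeats above a set limit taken from the earlier primary screen, cut at about 38% in these data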;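 also: 100% = cells given the luciferase reporter alone without the COUP-TF2 vector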
* hit, by the source's call; / = not tested or not shown.

SMILES	NCOA3 inh	SRC2 inh	COUP-TFII inh	GalR3 antagonist	LRH-1 inv ag	NCOA1 inh	GalR3 conf	HEK-CNG parental	VP16 Luc counter	NR2F2 inh conf
Nc1nnc(-c2cc3ccccc3oc2=O)s1	-48	-50	-26	0	-82	-66	/	/	/	/
c1ccc(CNc2ncnc3ccccc23)cc1	42	38	64*	93*	25	38	86*	0	8	53*
CCCCN(CCCC)c1cn[nH]c(=O)c1Cl	18	2	8	-2	7	-3	/	/	/	/
CCCCN1/C(=C/c2ccc3ccccc3[n+]2CC)Sc2ccccc21	49	/	/	/	48	21	/	/	/	/
O=C(Nc1ccn(Cc2ccccc2F)n1)c1ccc(COc2ccc(Br)cc2)cc1	21	21	73*	97*	33	11	106*	0	-11	47*
c1ccc(CN2CCC(N3CCN(Cc4ccc5c(c4)OCO5)CC3)CC2)cc1	5	17	38*	40*	23	-15	0	6.0*	1	8
Cc1cc(OCC(=O)Nc2ccncc2)cc(C)c1Cl	14	34	57*	16*	23	22	37*	0	-5	32
CCN1C(=O)C(C)C=C(C)C=C1C (stereo not drawn)	-5	-14	-4	-4	8	2	/	/	/	/
CCN(c1cccc(C)c1)S(=O)(=O)c1ccc2c(c1)CCN2C(C)=O	11	1	9	-3	5	8	/	/	/	/
COc1cc(CCC(=O)OCC(=O)Nc2sccc2C(N)=O)cc(OC)c1OC	-20	8	39*	93*	0	6	102*	-1	-4	21
CC(=O)N(/N=C1\Sc2ccccc2C1=O)c1ccccc1C	-66	-72	-41	-1	-118	-101	/	/	/	/
CCN(C(=O)c1ccc(C(C)(C)C)cc1)c1nnc(Cn2nnc3ccccc32)s1	31	21	76*	102*	33	4	107*	0	13*	72*
CC(C)CCOc1cccc(OCC(=O)Nc2ccncc2)c1	33	34	62*	92*	45	7	110*	-1	-3	55*
COc1ccc(NC(=O)CSc2ncccc2C(=O)OC(C)C)cc1OC	-3	23	58*	28*	10	2	13*	0	-3	28
CCN(CC)S(=O)(=O)c1ccc(C(=O)NCCCn2ccnc2)cc1	10	14	2	-6	12	-6	/	/	/	/
O=C(O)c1ccccc1SC1CC(=O)N(C2CCCCC2)C1=O (stereo not drawn)	12	/	/	/	13	-2	/	/	/	/
Cc1ccccc1C(=O)N1CCC(C(=O)Nc2ccc3c(c2)OCCO3)CC1	8	14	5	1	12	10	/	/	/	/
Cc1cc(CSc2ccccc2)ccc1NC(=O)c1ccc(CN2CCOCC2)cc1	30	5	63*	106*	40	32	122*	-1	3	61*
CCOC(=O)N1c2ccccc2Sc2ccccc21	12	-5	31	-6	3	20	/	/	/	/
COCCn1c(C)cc(C2=NNC(=NC3CC3)SC2)c1C	91*	86*	94*	-6	87*	89*	/	/	89*	109*
O=C(Nc1nccs1)c1ccc(CSc2nnnn2-c2ccccc2)cc1	-5	2	17	-8	-23	8	/	/	/	/
O=C(COC(=O)CCN1C(=O)/C(=C\C=C\c2ccccc2)SC1=S)Nc1cc(F)ccc1F	23	43	42*	0	8	16	/	/	53*	64*
CCOC(=O)Cc1csc(NC(=O)/C=C/c2cccc(Br)c2)n1	26	16	58*	-5	2	14	/	/	-7	14
Cc1cc(C)c(O)c(C(=O)CC2CC(=O)NC(=O)C2)c1	/	31	75*	-1	/	/	/	/	-16	51*
COc1ccc(CC(=O)Nc2ccncc2Cl)cc1	21	24	51*	63*	44	-3	49*	0	-4	32
SMILES	NCOA3 inh	SRC2 inh	COUP-TFII inh	GalR3 antagonist	LRH-1 inv ag	NCOA1 inh	GalR3 conf	HEK-CNG parental	VP16 Luc counter	NR2F2 inh conf
COCCn1c(C)cc(C(=O)COC(=O)c2cc3c(s2)CCC3)c1C	-17	-14	-12	-1	6	9	/	/	/	/
CC(C)Cc1ccc(CN2CCCC(NC(=O)c3ccnn3C)C2)cc1 (stereo not drawn)	12	23	46*	32*	5	-1	0	0	-7	18
CCOc1ccc(S(=O)(=O)NCc2ccncc2)cc1NC(=O)c1ccccc1	28	29	59*	-4	21	-10	/	/	-2	54*
CC1(C)CC2CC(C)(CN2S(=O)(=O)c2ccc(C(=O)Nc3cccc(S(=O)(=O)N4CCOCC4)c3)cc2)C1 (stereo not drawn)	24	20	68*	87*	44	7	115*	-2	1	63*
OC[C@@H]1CN(Cc2ccc(F)cc2)C[C@H](n2cnc3c(Nc4ccccc4)ncnc32)O1	-8	-6	7	-8	9	-13	/	/	/	/
CC(C)NC(=O)COC(=O)c1ccccc1CSC1=NCCS1	-21	8	-1	-7	4	-1	/	/	/	/
CC1(C)C=C2C(N(Cc3ccc4c(c3)OCO4)C(=N)N2C(=O)OCc2ccccc2)n2c(=O)n(-c3ccccc3)c(=O)n21 (stereo not drawn)	/	/	-4	/	/	/	/	/	/	/
CCN(CC)S(=O)(=O)c1cc(C(=O)Nc2cccnc2)ccc1Cl	-2	-3	8	-4	-4	-33	/	/	/	/

Source: PubChem (The Scripps Research Institute Molecular Screening Center)
